Screening data from PubChem BioAssay.
Hits are enriched below; roughly 5.7% of the tested compounds scored in any of these assays.
ATXN2 expr inh = reduces ATXN2 reporter expression in HEK-293 cells; Potency, µM (doses to about 57 µM), for the others: at the top dose activity change, negative = inhibition, actives largely listed as inhibitors; HEK-293 ATXN2-luciferase reporter, luminescence, 24 h; 0.72% of 360,000 active; further: potency means the concentration at half of the fitted maximal effect; on the % scale 0 is the no-effect control and ±100 the full control effect; nearly all actives have a fitted effect of over 55% in size
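qHTS (up to 57 uM final) was run with 24 h compound exposure of reporter cells at 37 °C. Each well was multiplexed: SteadyGlo luminescence measured ATXN2-luciferase expression after a fluorogenic Gly-Phe-AFC viability readout (25 uM final).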
IL-1B inflam inh = inhibitors of inflammasome signaling (IL-1 beta secretion); THP-1 LPS/ATP IL-1B secretion, AlphaLISA, 16 h; hits give low values; activity change, % at 57.5 µM; 4.7% of 360,000 active; in the data active means activity change below about -50%; inconclusive means mostly about -30% to -49%; further: on the % scale 0 is the no-effect control and ±100 the full control effect
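THP-1 cells pretreated 1 hr with compounds (up to 57.5 uM final), then stimulated with LPS (250 ng/mL final) plus ATP (1.25 mM final); secreted IL-1B measured by AlphaLISA after 16 hr, decreased signal indicating inhibition.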
TGFb SMAD3 inh = TGF-b pathway inhibition; HepG2 CAGA-GFP TGF-b/SMAD3 reporter, GFP fluorescence, 18 h; TGF-beta stimulated, 500 pg/mL final; Potency, µM (highest dose often 46.1 µM), for the others: top-dose activity, negative = inhibition, actives largely listed as inhibitors; 1.2% of 410,000 active; further: potency means the concentration at half of the fitted maximal effect; on the % scale 0 is the no-effect control and ±100 the full control effect; nearly all actives have a fitted effect of over 65% in size
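TGF-beta reporter screen: HEPG2 CAGA-GFP, 1% FBS, 500 pg/mL TGF-beta final, 18 h; per-cell GFP summed per well; curves fitted and categorized by class.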
S2 tox = viability counter-screen for ATXN expression inhibitors | S2 cells (HEK-293 line with an ATXN2-luciferase reporter) viability, CellTiter-Fluor protease fluorescence, 24 h | Potency, µM (doses to about 56.7 µM), actives largely listed as cytotoxic | 0.49% of 400,000 active | AID 651635; further: potency means the concentration at half of the fitted maximal effect; nearly all actives have a fitted effect of over 40% in size
HepG2 viability = counter-screen for TGF-b inhibitors: cytotoxicity in HepG2 cells | HepG2 CAGA-GFP viability, ATP luminescence, 18 h | Potency, µM (highest dose often 46.1 µM), for inactives: at the top dose activity change, negative = cytotoxicity, most hits filed as cytotoxic | 0.76% of 410,000 active | AID 588856; further: potency means the concentration at half of the fitted maximal effect
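HepG2 CAGA-GFP cells (1000/well, DMEM with 1% FBS) received compound, then TGF-beta at 500 pg/mL final, and were incubated 18 hours at 37 degrees C. Viability was read by CellTiter-Glo luminescence. Media-only wells were set as complete cell-killing and DMSO as no toxicity.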
The depositor's hits bear a star. Unless noted, the call rests on the fitted dose curve; in most records, active means well fitted curve in the direction sought with a large enough effect; inconclusive means small, poorly fitted or top-dose-only effect, or another doubt; inactive means no such curve, though single readings can be large; an effect the other way counts as inactive or inconclusive.

Results for COc1ccc(CNC(=O)C[C@H]2C[C@H](C(=O)N3CCCCC3)[C@@]3(C)c4[nH]c5ccc(Cl)cc5c4CCN3C2=O)cc1OC ?
ATXN2 expr inh: -33%; IL-1B inflam inh: -56*; TGFb SMAD3 inh: inconclusive; S2 tox: inconclusive; HepG2 viability: -25%

Results for Cc1ccc(C(=O)CSc2nnc(COc3ccccc3)o2)cc1 ?
ATXN2 expr inh: -6%; IL-1B inflam inh: -9; TGFb SMAD3 inh: -5%; S2 tox: inactive; HepG2 viability: 6.3µM*

Results for CN1C2CCC1/C(=C\c1ccc(F)cc1)C(=O)/C2=C/c1ccc(F)cc1 ?
ATXN2 expr inh: -21%; IL-1B inflam inh: -87*; TGFb SMAD3 inh: -8%; S2 tox: inactive; HepG2 viability: -56%

Results for Cc1cc(C)cc(N(CCC#N)C(=O)CSC2=Nc3ccccc3C3CC=NN23)c1 (stereo unspecified) ?
ATXN2 expr inh: -8%; IL-1B inflam inh: -91*; TGFb SMAD3 inh: inconclusive; S2 tox: inactive; HepG2 viability: -5%

What do the screens show for `O=C(Cn1c(=O)n(Cc2nc(-c3ccccc3)no2)c(=O)c2ccccc21)Nc1cccc(C(F)(F)F)c1`?
TGFb SMAD3 inh: inconclusive; HepG2 viability: -37%

Results for CCN(c1ccccc1C)S(=O)(=O)c1nnc(NC(=O)c2ccccc2C)s1 ?
TGFb SMAD3 inh: inconclusive; HepG2 viability: -36%

How did COc1ccc2c(c1)CCc1c(C(=O)Nc3ccc(F)c(Cl)c3)noc1-2 do in these assays?
ATXN2 expr inh: 3%; TGFb SMAD3 inh: 0%; S2 tox: inactive; HepG2 viability: -26%

What do the screens show for `Cc1ccc(S(=O)(=O)N2C[C@H]3N(C(=O)OC(C)C)N(C(=O)OC(C)C)C[C@H](OC(=O)NCc4ccccc4)[C@@]3(O)C2)cc1`?
ATXN2 expr inh: -22%; IL-1B inflam inh: -10; TGFb SMAD3 inh: inconclusive; S2 tox: inconclusive; HepG2 viability: -7%

What do the screens show for `O=C1C[C@H]2C=CCc3cccc(c32)CN1Cc1ccc(Cl)cc1`?
TGFb SMAD3 inh: 10µM*; HepG2 viability: -59%

What do the screens show for `O=C(Nc1ccncc1)Nc1ccc(F)c(Cl)c1`?
IL-1B inflam inh: inconclusive; TGFb SMAD3 inh: -25%; S2 tox: inactive; HepG2 viability: -31%

Results for Cc1ccc2sc(N(CCCN(C)C)C(=O)c3ccc(S(=O)(=O)N(C)Cc4ccccc4)cc3)nc2c1C ?
ATXN2 expr inh: inconclusive; IL-1B inflam inh: -93*; TGFb SMAD3 inh: inconclusive; HepG2 viability: -96%

What do the screens show for `S=C(NCc1cccs1)Nc1cccc(Cl)c1`?
ATXN2 expr inh: -4%; IL-1B inflam inh: 18; TGFb SMAD3 inh: inconclusive; S2 tox: inactive; HepG2 viability: -20%

How did COc1ccc(OC)c(N(C(=O)c2snc(C(N)=O)c2N)C(C(=O)NCc2ccccc2)c2ccc(O)cc2)c1 (stereo unspecified) do in these assays?
ATXN2 expr inh: 0%; IL-1B inflam inh: -79*; TGFb SMAD3 inh: -8%; S2 tox: inactive; HepG2 viability: -34%

Results for CCCOC(=O)C1=C(C)CS[C@@H]2[C@H](NC(=O)COc3ccccc3)C(=O)N12 ?
TGFb SMAD3 inh: -10%; HepG2 viability: -1%

How did CNC(=O)C(=O)Nc1nc(C23CC4CC(CC(C4)C2)C3)cs1 do in these assays?
ATXN2 expr inh: 5%; IL-1B inflam inh: -22; TGFb SMAD3 inh: -9%; S2 tox: inactive; HepG2 viability: -15%

Results for Cc1nn(Cc2ccc(Cl)cc2)c(C)c1NC(=O)c1ccc([N+](=O)[O-])cc1 ?
ATXN2 expr inh: -8%; IL-1B inflam inh: -74*; TGFb SMAD3 inh: -16%; S2 tox: inactive; HepG2 viability: 2%

How did Cc1ccc(-c2nc3ccccc3[nH]2)cc1NC(=O)COc1ccc(Cl)cc1Cl do in these assays?
ATXN2 expr inh: 6%; TGFb SMAD3 inh: -34%; S2 tox: inactive; HepG2 viability: -32%

How did O=C(NC(=S)Nc1ccc(N2CCN(C(=O)c3ccccc3)CC2)cc1)c1cccs1 do in these assays?
ATXN2 expr inh: inconclusive; IL-1B inflam inh: -60*; TGFb SMAD3 inh: inconclusive; S2 tox: inactive; HepG2 viability: -9%

What do the screens show for `CCc1nc2ccccc2c(C(=O)OCc2nc3ccccc3c(=O)[nH]2)c1C`?
ATXN2 expr inh: -25%; IL-1B inflam inh: -56*; TGFb SMAD3 inh: 2%; S2 tox: inactive; HepG2 viability: 9%

How did CC1CCCN(S(=O)(=O)c2cccc(C(=O)NCc3ccco3)c2)C1 (stereo unspecified) do in these assays?
ATXN2 expr inh: 5%; IL-1B inflam inh: -12; TGFb SMAD3 inh: 9%; S2 tox: inactive; HepG2 viability: -3%

What do the screens show for `OCC1(Cc2ccccc2)CCN(C2CCN(c3ccc(F)c(F)c3)CC2)CC1`?
ATXN2 expr inh: -32%; IL-1B inflam inh: -118*; TGFb SMAD3 inh: 1%; S2 tox: inconclusive; HepG2 viability: -15%

What do the screens show for `CC(C)CN(CC(C)C)c1ccc(/C=C/c2ccnc3ccccc23)cc1`?
TGFb SMAD3 inh: 6%; HepG2 viability: -31%

How did COC(=O)c1ccc(-n2c(C)cc(C(=O)COC(=O)C3=COCCO3)c2C)cc1 do in these assays?
ATXN2 expr inh: 12%; IL-1B inflam inh: 11; TGFb SMAD3 inh: 0%; S2 tox: inactive; HepG2 viability: 1%

What do the screens show for `CC(=O)C1=C(C)NC(SCC(=O)c2ccc(Cl)c(Cl)c2)=C(C#N)C1c1ccco1` (stereo unspecified)?
ATXN2 expr inh: -17%; IL-1B inflam inh: -57*; TGFb SMAD3 inh: 27%; S2 tox: inactive; HepG2 viability: 1%

Results for CCOc1ccc(CCNC(=O)Cn2ccc3cc(S(=O)(=O)N4CCCCC4)ccc32)cc1 ?
ATXN2 expr inh: inconclusive; TGFb SMAD3 inh: inconclusive; S2 tox: inconclusive; HepG2 viability: -12%

Results for C=CCc1cccc(/C=N/NC(=O)c2ccc3nc[nH]c3c2)c1O ?
ATXN2 expr inh: 10µM*; IL-1B inflam inh: 236; TGFb SMAD3 inh: -5%; S2 tox: inactive; HepG2 viability: 4%

What do the screens show for `COc1ccc(-c2cc(C(=O)N3CCc4c(cnc(C)c4CNC(=O)c4ccsc4)C3)[nH]n2)cc1`?
S2 tox: inactive

Results for COc1ccccc1N(CC(=O)NCc1ccco1)S(=O)(=O)c1ccc(C)cc1 ?
ATXN2 expr inh: 1%; IL-1B inflam inh: -85*; TGFb SMAD3 inh: -32%; S2 tox: inactive; HepG2 viability: -13%

Results for CCCCC(=O)NC(=S)Nc1cc(C(=O)O)ccc1OC ?
ATXN2 expr inh: -6%; IL-1B inflam inh: 0; TGFb SMAD3 inh: inconclusive; S2 tox: inactive; HepG2 viability: -4%

What do the screens show for `C=C(C)COc1ccc(-c2nc(N)ncc2-c2ccc(Br)cc2)c(O)c1`?
ATXN2 expr inh: -8%; IL-1B inflam inh: 0; TGFb SMAD3 inh: 16µM*; S2 tox: inactive; HepG2 viability: -105%

What do the screens show for `Cc1cc(C)c(C(=O)/C=C/c2ccco2)c(=O)[nH]1`?
ATXN2 expr inh: 3%; IL-1B inflam inh: inconclusive; TGFb SMAD3 inh: 6%; S2 tox: inactive; HepG2 viability: 1%

Results for CCOC(=O)CCCCC(=O)c1[nH]c(=O)[nH]c1C[n+]1ccc(C)cc1 ?
IL-1B inflam inh: inconclusive; TGFb SMAD3 inh: inconclusive; S2 tox: inactive; HepG2 viability: -5%
